Measurements published in PubChem BioAssay AID1159580 (chemical genetic matrix, 2015).
In all, about 5,500 compounds went through this assay and about 2,000 (36%) were called active. Another 18% or so got no clear call; they are omitted. Cut-off read from the data, not from the text of the source: active = normalized growth mostly below about 0.91 (no sharp cut-off); inconclusive = no clear call, values can overlap the other calls; inactive = mostly above about 0.92. This is one part of the list.

Experiment: chemical genetic growth profiling, strain panel (AID 1159580);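 note: tested at 20 µM; growth read once vehicle control cultures reached saturation at 30 °C; 1 = growth at the plate median or of vehicle wells; lower values mean less growth of the strain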
Conditions: growth OD

Measured: normalized growth

CC1NC(=O)NC1=O (stereo unspecified)
inactive: S. cerevisiae deletion strains, locus YAL013W, strain DEP1, stronger effect = lower value 0.968 | S. cerevisiae deletion strains, locus YBR021W, strain FUR4, stronger effect = lower value 1.01 | S. cerevisiae deletion strains, locus YBR229C, strain ROT2, stronger effect = lower value 0.996 | S. cerevisiae deletion strains, locus YCL029C, strain bik1, stronger effect = lower value 1.01 | S. cerevisiae deletion strains, locus YDL035C, strain GPR1, stronger effect = lower value 0.987 | S. cerevisiae deletion strains, locus YDL074C, strain BRE1, stronger effect = lower value 1 | S. cerevisiae deletion strains, locus YDL101C, strain DUN1, stronger effect = lower value 1 | S. cerevisiae deletion strains, locus YDL134C, strain PPH21, stronger effect = lower value 1.01 | S. cerevisiae deletion strains, locus YDL185W, strain tfp1, stronger effect = lower value 1.01 | S. cerevisiae deletion strains, locus YDL192W, strain arf1, stronger effect = lower value 1.01 | S. cerevisiae deletion strains, locus YDR101C, strain arx1, stronger effect = lower value 1 | S. cerevisiae deletion strains, locus YDR150W, strain NUM1, stronger effect = lower value 1.02 | S. cerevisiae deletion strains, locus YDR162C, strain NBP2, stronger effect = lower value 1 | S. cerevisiae deletion strains, locus YDR318W, strain mcm21, stronger effect = lower value 1.02 | S. cerevisiae deletion strains, locus YDR388W, stronger effect = lower value 1.01 | S. cerevisiae deletion strains, locus YDR502C, strain sam2, stronger effect = lower value 1.01 | S. cerevisiae deletion strains, locus YEL061C, strain CIN8, stronger effect = lower value 0.997 | S. cerevisiae deletion strains, locus YER110C, stronger effect = lower value 1.01 | S. cerevisiae deletion strains, locus YER155C, strain BEM2, stronger effect = lower value 0.995 | S. cerevisiae deletion strains, locus YER167W, strain BCK2, stronger effect = lower value 0.998 | S. cerevisiae deletion strains, locus YGL078C, strain dbp3, stronger effect = lower value 1.01 | S. cerevisiae deletion strains, locus YGL086W, strain mad1, stronger effect = lower value 1.02 | S. cerevisiae deletion strains, locus YGL248W, strain PDE1, stronger effect = lower value 1.01 | S. cerevisiae deletion strains, locus YGR078C, strain PAC10, stronger effect = lower value 1.01 | S. cerevisiae deletion strains, locus YGR135W, strain pre9, stronger effect = lower value 1.01 | S. cerevisiae deletion strains, locus YGR229C, strain SMI1, stronger effect = lower value 0.986 | S. cerevisiae deletion strains, locus YGR252W, strain gcn5, stronger effect = lower value 1.02 | S. cerevisiae deletion strains, locus YHR030C, strain SLT2, stronger effect = lower value 1 | S. cerevisiae deletion strains, locus YHR079C, strain IRE1 (second series), stronger effect = lower value 1 | S. cerevisiae deletion strains, locus YHR094C, strain hxt1, stronger effect = lower value 1.01 | S. cerevisiae deletion strains, locus YHR129C, strain ARP1, stronger effect = lower value 0.999 | S. cerevisiae deletion strains, locus YHR200W, strain rpn10, stronger effect = lower value 1.01 | S. cerevisiae deletion strains, locus YIL066C, strain RNR3, stronger effect = lower value 0.99 | S. cerevisiae deletion strains, locus YIL073C, strain SPO22, stronger effect = lower value 1.07 | S. cerevisiae deletion strains, locus YIL125W, strain kgd1, stronger effect = lower value 1.02 | S. cerevisiae deletion strains, locus YIR030C, strain dcg1, stronger effect = lower value 1 | S. cerevisiae deletion strains, locus YJL095W, strain BCK1, stronger effect = lower value 0.986 | S. cerevisiae deletion strains, locus YJL134W, strain LCB3, stronger effect = lower value 0.994 | S. cerevisiae deletion strains, locus YJL168C, strain set2, stronger effect = lower value 1 | S. cerevisiae deletion strains, locus YJL187C, strain SWE1 (second series), stronger effect = lower value 0.999 | S. cerevisiae deletion strains, locus YJR043C, strain POL32, stronger effect = lower value 1.01 | S. cerevisiae deletion strains, locus YJR075W, strain HOC1, stronger effect = lower value 0.993 | S. cerevisiae deletion strains, locus YKL009W, strain mrt4, stronger effect = lower value 1.03 | S. cerevisiae deletion strains, locus YKL068W, stronger effect = lower value 1.01 | S. cerevisiae deletion strains, locus YKL085W, strain MDH1 (second series), stronger effect = lower value 1 | S. cerevisiae deletion strains, locus YKL085W, strain MDH1, stronger effect = lower value 1 | S. cerevisiae deletion strains, locus YKL190W, strain CNB1, stronger effect = lower value 1 | S. cerevisiae deletion strains, locus YKR001C, strain vps1, stronger effect = lower value 1.02 | S. cerevisiae deletion strains, locus YLR039C, strain RIC1, stronger effect = lower value 1.02 | S. cerevisiae deletion strains, locus YLR058C, strain SHM2, stronger effect = lower value 1 | S. cerevisiae deletion strains, locus YLR102C, strain apc9, stronger effect = lower value 1.01 | S. cerevisiae deletion strains, locus YLR262C, strain YPT6, stronger effect = lower value 1.02 | S. cerevisiae deletion strains, locus YLR268W, strain sec22, stronger effect = lower value 1 | S. cerevisiae deletion strains, locus YLR330W, strain CHS5, stronger effect = lower value 1 | S. cerevisiae deletion strains, locus YLR342W, strain FKS1 (second series), stronger effect = lower value 1 | S. cerevisiae deletion strains, locus YLR371W, strain rom2, stronger effect = lower value 1.01 | S. cerevisiae deletion strains, locus YLR418C, strain cdc73, stronger effect = lower value 1.01 | S. cerevisiae deletion strains, locus YML016C, strain PPZ1, stronger effect = lower value 1 | S. cerevisiae deletion strains, locus YML032C, strain rad52, stronger effect = lower value 1.02 | S. cerevisiae deletion strains, locus YML124C, strain tub3, stronger effect = lower value 1.01 | S. cerevisiae deletion strains, locus YMR078C, strain ctf18, stronger effect = lower value 1.01 | S. cerevisiae deletion strains, locus YMR223W, strain ubp8, stronger effect = lower value 1.01 | S. cerevisiae deletion strains, locus YMR263W, strain SAP30, stronger effect = lower value 0.994 | S. cerevisiae deletion strains, locus YMR307W, strain GAS1, stronger effect = lower value 0.983 | S. cerevisiae deletion strains, locus YNL067W, strain RPL9B, stronger effect = lower value 1 | S. cerevisiae deletion strains, locus YNL128W, strain TEP1, stronger effect = lower value 0.975 | S. cerevisiae deletion strains, locus YNL153C, strain GIM3, stronger effect = lower value 1.01 | S. cerevisiae deletion strains, locus YNL233W, strain BNI4, stronger effect = lower value 1 | S. cerevisiae deletion strains, locus YNL250W, strain rad50, stronger effect = lower value 1.01 | S. cerevisiae deletion strains, locus YNL271C, strain bni1, stronger effect = lower value 1 | S. cerevisiae deletion strains, locus YNL298W, strain CLA4, stronger effect = lower value 1.02 | S. cerevisiae deletion strains, locus YNL307C, strain MCK1, stronger effect = lower value 1.02 | S. cerevisiae deletion strains, locus YNL322C, strain KRE1, stronger effect = lower value 0.991 | S. cerevisiae deletion strains, locus YNR052C, strain pop2, stronger effect = lower value 1 | S. cerevisiae deletion strains, locus YOL006C, strain TOP1, stronger effect = lower value 1 | S. cerevisiae deletion strains, locus YOL012C, strain htz1 0.89 | S. cerevisiae deletion strains, locus YOL147C, strain pex11, stronger effect = lower value 1.02 | S. cerevisiae deletion strains, locus YOR061W, strain CKA2, stronger effect = lower value 0.998 | S. cerevisiae deletion strains, locus YOR069W, strain VPS5, stronger effect = lower value 0.998 | S. cerevisiae deletion strains, locus YOR136W, strain idh2, stronger effect = lower value 1.02 | S. cerevisiae deletion strains, locus YOR144C, strain elg1, stronger effect = lower value 1.01 | S. cerevisiae deletion strains, locus YOR184W, strain ser1, stronger effect = lower value 1.03 | S. cerevisiae deletion strains, locus YOR316C, strain cot1, stronger effect = lower value 1 | S. cerevisiae deletion strains, locus YPL055C, strain LGE1, stronger effect = lower value 0.986 | S. cerevisiae deletion strains, locus YPL241C, strain CIN2, stronger effect = lower value 1 | S. cerevisiae deletion strains, locus YPR119W, strain clb2, stronger effect = lower value 1.01 | S. cerevisiae deletion strains, locus YPR141C, strain kar3, stronger effect = lower value 1.01 | S. cerevisiae deletion strains, locus YPR163C, strain tif3, stronger effect = lower value 1.02 | S. cerevisiae deletion strains, locus YPR167C, strain met16, stronger effect = lower value 1.01 | S. cerevisiae deletion strains, strain wtn01, stronger effect = lower value 1.01 | S. cerevisiae strains, strain wild type, stronger effect = lower value 0.98
